Results filed as inconclusive are left out. The source made the active and inactive calls. The call rests on the fitted dose curve.
On the % scale 0 is the no-effect control and ±100 the full control effect; potency means the concentration at half of the fitted maximal effect.

Sequence of Thyrotropin receptor (Homo sapiens) (P16473 whole entry, looked up): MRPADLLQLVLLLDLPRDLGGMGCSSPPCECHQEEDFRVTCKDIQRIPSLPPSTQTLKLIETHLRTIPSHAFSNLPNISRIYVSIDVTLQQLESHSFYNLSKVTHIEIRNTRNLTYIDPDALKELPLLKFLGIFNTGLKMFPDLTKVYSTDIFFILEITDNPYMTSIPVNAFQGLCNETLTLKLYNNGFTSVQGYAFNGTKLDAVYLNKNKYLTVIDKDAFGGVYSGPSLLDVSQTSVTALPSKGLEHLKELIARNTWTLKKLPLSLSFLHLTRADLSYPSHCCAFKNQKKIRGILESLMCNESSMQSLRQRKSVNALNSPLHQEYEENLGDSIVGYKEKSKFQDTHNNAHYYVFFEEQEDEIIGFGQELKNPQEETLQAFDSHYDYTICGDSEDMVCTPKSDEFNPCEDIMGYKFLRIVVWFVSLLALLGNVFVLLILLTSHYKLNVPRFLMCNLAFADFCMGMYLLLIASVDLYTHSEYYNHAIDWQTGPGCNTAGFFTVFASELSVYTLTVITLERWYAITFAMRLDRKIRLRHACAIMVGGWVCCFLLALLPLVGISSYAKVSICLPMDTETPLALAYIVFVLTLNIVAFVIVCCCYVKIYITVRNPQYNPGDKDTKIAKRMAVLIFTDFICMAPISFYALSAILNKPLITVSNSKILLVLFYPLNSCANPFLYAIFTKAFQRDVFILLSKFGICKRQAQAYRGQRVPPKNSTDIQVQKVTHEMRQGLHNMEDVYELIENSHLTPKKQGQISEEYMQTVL

This assay addresses Thyrotropin receptor (Homo sapiens) (UniProt P16473). The experiment in a line: qHTS assay to identify small molecule agonists of the thyroid stimulating hormone receptor (TSHR) signaling pathway (AID 1224843). Further: nearly all actives have a fitted effect of over 45% in size. To be noted: TSHR-HEK293 cells, cAMP HTRF, agonist mode, 30 min; series mostly up to 92.4 µM; activation: at the top concentration. The source says:
National Center for Advancing Translational Sciences [NCATS]
NIH Chemical Genomics Center [NCGC]
U.S. Environmental Protection Agency [EPA]
National Institutes of Environmental Health Sciences [NIEHS]
National Toxicology Program [NTP]
U.S. Food and Drug Administration [FDA]
TSHR is the receptor for thyrotropin (thyroid stimulating hormone or TSH), a member of the glycoprotein hormone family. TSH is released by the anterior pituitary gland and is the main regulator of thyroid gland growth and development. Upon binding circulating thyrotropin, a G-protein signal cascade activates adenylyl cyclase and […] cAMP concentration is increased. cAMP is a key second messenger involved extensively in cellular signal transduction pathways associated with the majority of G-protein coupled receptors (GPCRs). The activation of these GPCRs by neurotransmitters, lipids, nucleotides, peptides and hormones results in the activation or the inhibition of plasma membrane-bound adenylate cyclase through heterotrimeric G-proteins. A cell-based TSHR assay was used to screen the Tox21 10K library for compounds that can modulate TSHR in agonist mode.
Tox21 Assay Protocol Summary:
TSHR-Hek293 cells were dispensed at 800 cells/4uL/well in 1536-well white plates using a Multidrop dispenser. […] The plates were incubated at room temperature for 30 min. 2.5 ul/well of cAMP-d2 and 2.5ul/well of anti-cAMP-cryptate was added respectively into the assay plates using a Flying Reagent Dispenser. After 1 hr incubation at room temperature, the fluorescence intensity in the plates was measured using an Envision plate reader. Each test compound was measured at 15 concentrations and in triplicates.
As to `CCCC(=O)Nc1ccc(O)c(C(C)=O)c1`, the “activation” value is 2.85% [at 42.5 µM] (inactive).

On to `CCCn1cnc2c1c(=O)n(CCCCC(C)=O)c(=O)n2C`, for which the “activation” value is 13.8% [at 42.5 µM] (inactive).

Consider `NCC(=O)O`, for which the activation is -1.56% [at 19 µM] (inactive).

With `CC(C)(C)OCC1CO1` (stereo not given), the “activation” value is -7.24% (inactive).

`COc1ccc(C(=O)N2CCN(CC(=O)N3CCOCC3)CC2)cc1`: the “activation” value is 6.44% [at 42.5 µM] (inactive).

Turning to `Cc1cc(C(=O)O)ccc1[N+](=O)[O-]`, the “activation” value was -3.73% (inactive).

Consider `CCCCCCCCCOS(=O)(=O)O`, for which the “activation” value is -19.5% (inactive).

On to `C[C@@H](c1ncncc1F)C(O)(Cn1cncn1)c1ccc(F)cc1F` (stereo not given in full), for which the “activation” value was 3.8% [at 42.5 µM] (inactive).

As to `CCCCC`, the “activation” value is 2.57% (inactive).

`CC(C)CC(=O)C1C(=O)c2ccccc2C1=O`: the “activation” value was -0.982% (inactive).

In the case of `Nc1ccccc1S(=O)(=O)c1ccccc1`, the “activation” value was -9.69% (inactive).

As to `COC(C)OC`, the “activation” value is 4.85% (inactive).

Take `CCOC(=O)C(F)(F)F`: the “activation” value was -12.9% (inactive).

Regarding `C#Cc1cccc(Nc2ncnc3cc(OCCOC)c(OCCOC)cc23)c1`, the “activation” value was -3.25% [at 42.5 µM] (inactive).

Turning to `COCCCN1CCC(NC(=O)c2cc(Cl)c(N)c3c2OCC3)CC1`, the “activation” value is 0.0503% [at 42.5 µM] (inactive).

Consider `CC1(c2ccccc2)OC(C(=O)O)=CC1=O` (stereo not given), for which the “activation” value was 10.6% [at 42.5 µM] (inactive).

Turning to `Clc1ccc(Cn2c(CN3CCCC3)nc3ccccc32)cc1`, the “activation” value was -12.9% [at 42.5 µM] (inactive).

As to `O=C(O)C1(C(=O)O)CCC1.[NH2-].[NH2-].[Pt+2]`, the “activation” value was 3.02% [at 42.5 µM] (inactive).

For the compound `CCCCNc1ccc(C(=O)OCCOCCOCCOCCOCCOCCOCCOCCOCCOC)cc1`, the “activation” value is -4.7% [at 42.5 µM] (inactive).

Consider `CCCCCCOC(=O)NC(=N)c1ccc(NCc2nc3cc(C(=O)N(CCC(=O)OCC)c4ccccn4)ccc3n2C)cc1`, for which the “activation” value was -19.4% [at 42.5 µM] (inactive).

In the case of `C[N+](C)(C)CCOC(=O)CCC(=O)OCC[N+](C)(C)C`, the “activation” value is -0.735% [at 42.5 µM] (inactive).

With `O=C(O)c1ccccc1Cl`, the “activation” value is -0.532% (inactive).

Consider `O=C(O)c1ccco1`, for which the “activation” value is 15.2% (inactive).

Turning to `NC(N)=NCCC[C@H](N)C(=O)O`, the activation is -0.151% [at 8.39 µM] (inactive).

As for `COc1cc(C(=O)OCCCN2CCCN(CCCOC(=O)c3cc(OC)c(OC)c(OC)c3)CC2)cc(OC)c1OC`, the “activation” value was -13.4% [at 42.5 µM] (inactive).

Consider `CCN(CC)CCNc1ccc(CNC=O)c2sc3ccc(OC)cc3c(=O)c12`, for which the “activation” value is 2.38% (inactive).

As to `CC1OC(=O)C(C)OC1=O` (stereo not given), the “activation” value was 0.261% (inactive).

Consider `O=C1[C@H]2CCCC[C@H]2C(=O)N1CCCCN1CCN(c2nsc3ccccc23)CC1`, for which the “activation” value is 5.88% [at 42.5 µM] (inactive).

As to `CCOc1ccc(O)cc1`, the “activation” value is 15% (inactive).

For the compound `COc1ccc(C)cc1[N+](=O)[O-]`, the “activation” value is -2.06% (inactive).

On to `CC(CSC(=O)c1ccccc1)C(=O)N1C[C@@H](Sc2ccccc2)C[C@H]1C(=O)O` (stereo not given in full), for which the activation was -0.691% [at 19 µM] (inactive).

For the compound `ClCCOCCOCCCl`, the “activation” value is 4.09% (inactive).

For the compound `CCCCCCCN`, the “activation” value was 0.422% (inactive).

With `COc1cc2c(cc1OC)C(C(C(=O)N(CCc1ccc(OC)c(OC)c1OC)CCc1ccc(OC)c(OC)c1OC)c1ccccc1)=NCC2` (stereo not given), the “activation” value was -2.25% [at 42.5 µM] (inactive).

Take `O=CC1CC=CCC1` (stereo not given): the “activation” value was 11.1% (inactive).

As to `NC(=O)C(c1ccccc1)(c1ccccc1)[C@@H]1CCN(CCc2ccc3c(c2)CCO3)C1`, the “activation” value was 8.12% [at 42.5 µM] (inactive).

As to `O=C(O)c1ccc(S(=O)(=O)O)cc1C(=O)O`, the “activation” value is 2.17% (inactive).

Take `Nc1c(CC(=O)O)cccc1C(=O)c1ccc(Br)cc1`: the “activation” value was -7.58% [at 42.5 µM] (inactive).

Regarding `Cc1ccc(C(=O)Oc2ccc(C(O)CNC(C)(C)C)cc2OC(=O)c2ccc(C)cc2)cc1` (stereo not given), the Potency was 0.0473 µM (active).

As for `CC[N+](C)(CC)CCOC(=O)C(O)(c1ccccc1)C1CCCCC1` (stereo not given), the “activation” value was 3.41% [at 42.5 µM] (inactive).

Source of the values: PubChem BioAssay (Tox21).
